# Test results taken from PubChem BioAssay (NCI).
# About 83,000 compounds went through this panel and 20% of them were active in at least one assay; those are over-represented in the sample as a whole.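 Growth was measured after 48 h exposure to one concentration of compound in 96-well plates. Values under 10 count as active.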 Values without a mark were called inactive. Calls of active or inactive are those of the source.
# Legend:
# Assay in all cases: NCI-60 one-dose screen, 48 h (100 = growth as untreated, 0 = no growth, -100 = all killed)
# Conditions in all cases: 10 µM unless noted
# SK-MEL-2 melanoma = tested on: SK-MEL-2 melanoma
# EKVX NSCLC = tested on: EKVX NSCLC
# SN12C renal = tested on: SN12C renal
# UO-31 renal = tested on: UO-31 renal
# TK-10 renal = tested on: TK-10 renal
# ACHN renal = tested on: ACHN renal
# CAKI-1 renal = tested on: CAKI-1 renal
# A498 renal = tested on: A498 renal
# CCRF-CEM leukemia = tested on: CCRF-CEM leukemia
SMILES,growth (SK-MEL-2 melanoma),growth (EKVX NSCLC),growth (SN12C renal),growth (UO-31 renal),growth (TK-10 renal),growth (ACHN renal),growth (CAKI-1 renal),growth (A498 renal),growth (CCRF-CEM leukemia)
COc1cccc(-c2nn(-c3ccccc3)cc2-c2ccnc(NCCCNC(=O)c3ccccc3)c2)c1,63.6%,55.8%,67.2%,39.3%,60.7%,69%,67.3%,59.4%,27.7%
C=C1C(=O)O[C@H]2[C@H]1CC/C(CNC(=O)/C=C/c1ccc(Cl)cc1Cl)=C\CC[C@@]1(C)O[C@@H]21,-13.8% (active),-35.8% (active),-43.4% (active),-90.2% (active),-88.8% (active),-79.9% (active),-31.2% (active),-3.46% (active),-30.7% (active)
Cc1nc2c(c(N3CCCc4ccccc43)n1)CCC2,43.9%,86.4%,31.5%,29.6%,57.8%,18.8%,20.7%,-1.39% (active),1.69% (active)
O=C(O)C1CCC(=O)N1C(=O)OCc1ccccc1 (stereo unspecified),103%,97.8%,90.1%,88.7%,88.7%,96.3%,83.4%,123%,102%
O=C(Nc1ccccc1Cl)Oc1ccc(-c2ccccc2)cc1,120%,98%,98.9%,84.5%,118%,101%,81.8%,167%,120%
O=C1/C(=C/c2ccc(Br)cc2)C=C(c2ccccc2)N1CCc1ccccc1,66%,40.1%,50.1%,45%,12.6%,13%,64.3%,50.8%,101%
CCCCCCCCCCCCCCCCCCOc1ccc(CC(=O)OCC[N+]2(C)CCCC2)cc1,117%,100%,97.9%,92.4%,98.4%,96.8%,84.9%,116%,99.1%
O=[N+]([O-])c1ccc(C2CC(c3ccccc3)=Nc3ccccc3S2)cc1 (stereo unspecified),107%,112%,103%,56.4%,148%,103%,93.6%,114%,73.2%
N[C@@H](CCCCNCC(=O)O)C(=O)O,115%,96.9%,101%,91%,98.1%,96.8%,96.9%,85.4%,109%
O=C(c1ccc(Nc2nccc(NCCCCNc3ccnc4cc(Cl)ccc34)n2)cc1)N1CCCCC1,68.7%,67.5%,67.4%,73.9%,91.5%,37.8%,86.1%,68%,-11.8% (active)
CC1OC(O[C@H]2/C=C/C=C/C=C/C=C/C=C/C=C/C=C/[C@H](C)[C@@H](O)[C@@H](C)[C@H](C)OC(=O)CC(O)CC(O)CCC(O)C(O)CC(O)C[C@]3(O)C[C@H](O)C(C(=O)O)C(C2)O3)C(O)[C@H](N)C1O (stereo partly specified),57.6%,-14.3% (active),-84.1% (active),-94.3% (active),-40.7% (active),-80.3% (active),36.1%,9.81% (active),36.8%
COC(=O)[C@]12CC[C@@H](C)[C@H](C)[C@@H]1C1=CC[C@@H]3[C@@]4(C)C(C=O)=C[C@@](C)(CO)[C@@H]4[C@H](O)C[C@@]3(C)[C@]1(C)CC2,-31.7% (active),7.75% (active),1.62% (active),-31.5% (active),-18.8% (active),-81.6% (active),-28.7% (active),-5.03% (active),1.38% (active)
O=S(=O)(Nc1cccc(Cl)c1)c1ccc(-c2cnc(C3CC3)o2)cc1,58.8%,35.1%,39.7%,35.5%,45.9%,37.1%,29.8%,-3.4% (active),12.8%
COc1cccc(C(=O)NCCCNc2cc(-c3cn(-c4ccccc4)nc3-c3cccc(OC)c3)ccn2)c1,70.2%,60.1%,61.1%,26.6%,55.2%,60.9%,65.4%,49.2%,24.7%
